Experimental data: PubChem BioAssay AID488850 (National Center for Advancing Translational Sciences (NCATS), 2010)
Results filed as inconclusive are left out. Values without a mark were called inactive. The source made the active and inactive calls. Calls come from the whole dose curve; as a rule, active = well fitted activation curve with a large enough effect; inconclusive = small, poorly fitted or top-dose-only effect; inactive = flat fitted curve, though single readings scatter.

Biological target: Lysosomal acid glucosylceramidase (Homo sapiens) (UniProt P04062)
Assay: qHTS Assay for Inhibitors and Activators of N370S glucocerebrosidase as a Potential Chaperone Treatment of Gaucher Disease: Purified N370S Glucocerebrosidase Confirmation for Probe SAR
Conditions: purified N370S GC, 4MU-glucoside fluorescence, 40 min; series mostly up to 57.5 µM; activity change, negative = inhibition: at the top concentration
From the text: NIH Chemical Genomics Center [NCGC] NIH Molecular Libraries Probe Production Centers Network [MLPCN] MLPCN Grant: MH086442-01 Assay Submitter (PI): Wei Zheng Glucocerebrosidase (GC) catalyzes the hydrolysis of beta-glucocerebroside to glucose and ceramide in lysosomes. Mutations in the glucocerebrosidase gene result in Gaucher disease, an autosomal recessive lysosomal storage disorder. Many of the mutations encountered in patients with Gaucher disease are missense alterations that may cause misfolding, decreased stability and/or mistrafficking of this lysosomal protein. […] These inhibitors include iminosugar analogs and three non-iminosugar inhibitors identified from a previous HTS of 62,000 compounds with the wild type recombinant enzyme. However, the enhancement of enzyme activity by the chaperone action of an enzyme inhibitor must be balanced against the direct inhibition of the enzyme. An enzyme activator could also function as a chaperone by binding to the enzyme and helping to correct its misfolding and mistrafficking. While activators for GC have not yet been identified, they may have better therapeutic potential than inhibitors. Therefore the discovery and development of chemical activators may provide a new strategy for the chaperone therapy. We have optimized a new assay using N370S mutant GC derived from the spleen of a Gaucher patient. […] In addition, the MLPCN compound library has expanded, which increases the chance of finding new and better probes. This assay characterizes compound activity using purified mutant enzyme instead of tissue homogenate. Compound activity differences may be due to the absence of endogenous cofactors found in tissue homogenate.
NCGC Assay Protocol Summary: This is a fluorogenic enzyme assay with 4-methylumbelliferyl-beta-D-glucopyranoside as the substrate and purified N370S glucocerebrosidase as the enzyme preparation. Upon the hydrolysis of this fluorogenic substrate, the resulting product, […] which can be detected by a standard fluorescence plate reader. Data were normalized to the controls for basal activity (without enzyme) and 100% activity (with enzyme). The AC50 values were determined from concentration-response data modeled with the standard Hill equation. Assay buffer: 50 mM citric acid (titrated with potassium phosphate to pH 5.0), 100 mM potassium chloride, 10 mM sodium chloride, 1 mM magnesium chloride, 0.01% Tween-20. 1536-well assay protocol: (1) Add 2 ul/well of glucocerebrosidase enzyme solution (5 nM final) (2) Add 23 nL compounds in DMSO solution. The final titration was 0.5 nM to 58 uM. (3) Add 2 ul of substrate (1 mM final) (4) Incubate at 37C for 40 min. (5) Add 2 ul stop solution (1M NaOH and 1M Glycine mixture, pH 10) (6) Detect the assay plate in a ViewLux plate reader (PerkinElmer) with Ex=365 nm and Em=440nm. Keywords: Glucocerebrosidase, beta-glucosidase, Gaucher Disease, pharmacological chaperone, chaperone therapy, high throughput screening, glucocerebrosidase inhibitor, MLSMR, MLSCN, NIH Roadmap, qHTS and NCGC

Sequence of Lysosomal acid glucosylceramidase (Homo sapiens) (P04062 whole entry N409S): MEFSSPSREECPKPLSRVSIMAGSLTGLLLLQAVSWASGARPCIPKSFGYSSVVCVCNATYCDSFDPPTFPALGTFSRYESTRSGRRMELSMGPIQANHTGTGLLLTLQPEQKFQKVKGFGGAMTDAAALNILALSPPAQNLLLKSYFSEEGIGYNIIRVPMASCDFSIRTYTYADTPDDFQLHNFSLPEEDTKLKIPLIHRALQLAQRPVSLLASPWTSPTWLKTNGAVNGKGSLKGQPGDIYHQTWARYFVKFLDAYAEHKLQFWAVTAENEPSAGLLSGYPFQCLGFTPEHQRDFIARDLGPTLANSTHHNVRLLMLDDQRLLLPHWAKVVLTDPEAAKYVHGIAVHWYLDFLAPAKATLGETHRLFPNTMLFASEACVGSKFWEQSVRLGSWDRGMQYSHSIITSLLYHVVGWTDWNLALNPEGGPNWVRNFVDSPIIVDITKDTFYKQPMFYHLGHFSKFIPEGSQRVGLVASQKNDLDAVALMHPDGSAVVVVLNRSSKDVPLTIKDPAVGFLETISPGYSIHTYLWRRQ

SMILES	Potency	activity change, negative = inhibition
Cc1cc(C)n2ncc(C(=O)NC3CCC(C(C)(C)C)CC3)c2n1 (stereo unspecified)	7.3 µM (active)	
CNC(=O)c1cnn2c(C)cc(C)nc12		-2.25%
Cc1cc(C)n2ncc(C(=O)Nc3ccc(S(C)(=O)=O)cc3)c2n1		9.34%
COc1ccc(NC(=O)c2cnn3c(C)cc(C)nc23)cc1Cl	25.9 µM (active)	
Cc1cc(C)n2ncc(C(=O)Nc3ccccc3C)c2n1	13 µM (active)	
Cc1cc(C)n2ncc(C(=O)Nc3ccc(Br)cc3)c2n1	16.3 µM (active)	
O=C(Nc1ccccc1Sc1ccccc1)c1cnn2c1NC(=C1CC1)C=C2C(F)F	16.3 µM (active)	
Cc1cc(C)n2ncc(C(=O)Nc3ccc4c(c3)OCO4)c2n1	5.17 µM (active)	
COc1ccc(NC(=O)c2cnn3c(C)cc(C)nc23)cc1F	5.8 µM (active)	
Cc1cc(C)n2ncc(C(=O)NC3CCCCC3)c2n1	11.6 µM (active)	
C#Cc1ccc(NC(=O)c2cnn3c(C)cc(C)nc23)cc1	6.51 µM (active)	
CC(=O)c1cccc(NC(=O)c2cnn3c(C)cc(C)nc23)c1	20.6 µM (active)	
CCc1ccc(NC(=O)c2cnn3c(C)cc(C)nc23)cc1	16.3 µM (active)	
Cc1ccc(NC(=O)c2cnn3c(C)cc(C)nc23)cc1	16.3 µM (active)	
CC(=O)Nc1ccccc1NC(=O)c1cnn2c(C)cc(C)nc12		9.29%
Cc1cc(C)n2ncc(C(=O)Nc3ccc4c(c3)OCCO4)c2n1	16.3 µM (active)	

SMILES	Potency	activity change, negative = inhibition
Cc1cc(C)n2ncc(C(=O)Nc3ccc4c(c3)CCC4)c2n1	11.6 µM (active)	
Cc1cc(C)n2ncc(C(=O)NCc3ccco3)c2n1	20.6 µM (active)	
Cc1cc(C)n2ncc(C(=O)Nc3ccc(C(F)(F)F)cc3)c2n1	13 µM (active)	
Cc1cc(C)n2ncc(C(=O)Nc3cccc(C(F)(F)F)c3)c2n1	20.6 µM (active)	
COc1ccc(NC(=O)c2cnn3c(C)cc(C)nc23)cc1	14.6 µM (active)	
O=C(Nc1cnn(Cc2ccc(F)cc2)c1)c1cnn2c(C(F)F)cc(-c3ccccc3)nc12	10.3 µM (active)	
Cc1cc(C)n2ncc(C(=O)Nc3ccccc3)c2n1	9.19 µM (active)	
Cc1ccc(NC(=O)c2cnn3c(C)cc(C)nc23)c(C)c1	23.1 µM (active)	
Cc1cc(C)n2ncc(C(=O)Nc3ccc(C)c(C)c3)c2n1	7.3 µM (active)	
Cc1cc(C)n2ncc(C(=O)Nc3ccncc3)c2n1		10.5%
Cc1cc(C)n2ncc(C(=O)NCc3ccccc3)c2n1	13 µM (active)	
Cc1cc(C)n2ncc(C(=O)N3CCCC3)c2n1		-9.05%
Cc1cc(C)n2ncc(C(=O)Nc3cccc(C#N)c3)c2n1		0.235% [at 19 µM]
Cc1cccc(NC(=O)c2cnn3c(C)cc(C)nc23)c1	18.3 µM (active)	
CC(=O)c1ccc(NC(=O)c2cnn3c(C)cc(C)nc23)cc1		19.5%
